# Test results as given in PubChem BioAssay (NCATS).
# Results filed as inconclusive are left out. Unmarked numbers belong to inactive results. Calls come from the whole dose curve; as a rule, active = well fitted inhibition curve with a large enough effect; inconclusive = small, poorly fitted or top-dose-only effect; inactive = no such curve, though single readings can be large or run the other way.
# Assay: qHTS assay for measurement of the activity of small molecule inhibitors on Zika virus induced Caspase-3 activity in human iPSC derived neural progenitor cells (hNPCs) (AID 1224857); note: % of control where 0% means no effect; nearly all actives have a fitted effect of over 65% in size
# Conditions: hNPCs ZIKV-induced caspase-3/7, Caspase-Glo luminescence, 6 h; series mostly up to 45.7 µM; activity change, negative = inhibition: at the top concentration
# In short: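 Values are percent inhibition of virus-induced caspase-3/7 signal, scaled between uninfected cells and ZIKV-infected cells. Infection used 2 FFU/cell for 6 h after 1 h compound exposure.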
row,SMILES,"activity change, negative = inhibition [%]"
1,O=C(CCSCc1ccco1)NNC(=O)N1Cc2ccccc2Oc2ccc(Cl)cc21,-24.9
2,O=C(Nc1ccncc1)c1cc([N+](=O)[O-])ccc1Cl,8.36
3,Nc1nc(Nc2ccccc2)nc2c1ncn2[C@@H]1O[C@H](CO)C(O)[C@H]1O (stereo partly specified),-17.3
4,Nc1nc(OCC2CCCCC2)c2[nH]cnc2n1,-0.371
5,O=C(Nc1ccc2c(c1)CCN(Cc1ncn[nH]1)C2)c1ccccc1-c1ccc(C(F)(F)F)cc1,19.5
6,COc1ccc(Br)cc1S(=O)(=O)NC(=O)/C=C/c1ccccc1Cc1ccc2ccccc2c1,-18.5
7,CS(=O)(=O)c1ccc(-n2nc(C(F)(F)F)cc2-c2ccc(F)cc2)cc1,-2.06
8,CN[C@H](CC(C)C)C(=O)N[C@H]1C(=O)N[C@@H](CC(N)=O)C(=O)N[C@H]2C(=O)N[C@H]3C(=O)N[C@H](C(=O)N[C@H](C(=O)O)c4cc(O)cc(O)c4-c4cc3ccc4O)[C@H](O)c3ccc(c(Cl)c3)Oc3cc2cc(c3O[C@@H]2O[C@H](CO)[C@@H](O)[C@H](O)[C@H]2O[C@H]2C[C@](C)(N)[C@H](O)[C@H](C)O2)Oc2ccc(cc2Cl)[C@H]1O,-2.38
9,Nc1ccn([C@H]2O[C@H](CO)[C@@H](O)C2(F)F)c(=O)n1,20.2
10,S=c1[nH]c(-c2ccccc2)cn1-c1ccccc1,-17.1
11,N[C@H](CCCP(=O)(O)O)C(=O)O,4.55
12,Cc1c(N)c(=O)n(-c2ccccc2)n1C,-9.65
13,Nc1nc(Cl)nc2c1ncn2[C@@H]1O[C@H](CO)C(O)[C@H]1O (stereo partly specified),22.2
14,Fc1ccc2[nH]c(CN3CCN(c4ccccn4)CC3)cc2c1,-12.5
15,CC(C)(C)c1nnc(NS(=O)(=O)c2ccc(N)cc2)s1,2.36
16,Nc1nc(SCc2ccc([N+](=O)[O-])cc2)c2ncn([C@@H]3O[C@H](CO)C(O)[C@H]3O)c2n1 (stereo partly specified),34.2
17,O=[N+]([O-])c1ccc(CNc2nc(NCc3cccc(C(F)(F)F)c3)nc3nc[nH]c23)cc1,-11.1
18,CC(C)(NS(=O)(=O)c1ccc(Oc2ccc(F)cc2)cc1)C(=O)NO,-1.84

row,SMILES,"activity change, negative = inhibition [%]"
1,Nc1ccn([C@@H]2O[C@H](CO)[C@@H](O)[C@@H]2O)c(=O)n1,31.8
2,CCNC(=O)[C@H]1O[C@@H](n2cnc3c(N)nc(NCCc4ccc(CCC(=O)O)cc4)nc32)[C@H](O)C1O (stereo partly specified),2.68
3,COc1cc(OC)cc(-c2cc3cnc(N)nc3nc2NC(=O)NC(C)(C)C)c1,9.4
4,Cn1c(=O)c(-c2c(Cl)cccc2Cl)cc2cnc(Nc3ccc(N4CCOCC4)cc3)nc21,-0.197
5,C[C@H](Cc1ccccc1)Nc1ncnc2c1ncn2[C@@H]1O[C@H](CO)C(O)[C@H]1O (stereo partly specified),1.31
6,C=C/C(C)=C/[C@@]1(C)SC(=O)C(C)=C1O,11.9
7,OC[C@H]1O[C@@H](n2cnc3c(NC4CCCC4)ncnc32)[C@H](O)C1O (stereo partly specified),-1.3
8,CO[C@H]1O[C@@H]2O[C@]3(C)CC[C@@H]4[C@@H](C)CC[C@H]([C@H]1C)[C@]24OO3,-10
9,NC(=O)C1=CN(C2OC(COP(=O)(O)OP(=O)(O)OC[C@H]3O[C@@H](n4cnc5c(N)ncnc54)[C@H](OP(=O)(O)O)C3O)C(O)C2O)C=CC1 (stereo partly specified),-2.35
10,O=C1NCc2c1c1c3ccccc3[nH]c1c1[nH]c3ccccc3c21,91.1
11,O=c1cc(-c2ccccc2)oc2c(O)c(O)ccc12,18.8
12,COc1ccc(-c2cc(=O)c3c(O)c(OC)c(OC)cc3o2)cc1O,1.83
13,O=C1NC(O)=NC1(c1ccccc1)c1ccccc1,-36.4
14,CCCC(CCC)C(=O)OC1CC2CCC(C1)[N+]2(C)C (stereo unspecified),-13.8
15,COC(=O)C1=C(C)NC(C)=C(C(=O)OC)C1c1cccc(NC(=O)NCCCN2CCC(c3cccc(OC)c3)CC2)c1,-6.34
16,CCCCN(CC)c1nc(C)nc2c1c(C)cn2-c1c(C)cc(C)cc1C,78.9
17,N=c1ccn2c(n1)O[C@H]1C(O)[C@@H](CO)O[C@H]12 (stereo partly specified),24.2
18,CCN(CC)CCCCNc1ncc2cc(-c3c(Cl)cccc3Cl)c(NC(=O)NC(C)(C)C)nc2n1,2.1
